Assay outcomes deposited in PubChem BioAssay by National Center for Advancing Translational Sciences (NCATS).
Hits are enriched below; roughly 5.9% of the tested compounds scored in any of these assays.
ATXN viability: cell viability loss in ATXN counter-screen | S2 cells (HEK-293 line with an ATXN2-luciferase reporter) viability, CellTiter-Fluor protease fluorescence, 24 h | Potency, µM (top dose mostly 56.7 µM), most hits filed as cytotoxic | actives 0.49% (n = 400,000); note: nearly all actives have a fitted effect of over 40% in size
HepG2 viability: HepG2 cytotoxicity, counter-screen for TGF-b inhibitors | HepG2 CAGA-GFP viability, ATP luminescence, 18 h | Potency, µM (doses to about 46.1 µM), without a hit: at the top dose activity change, negative = cytotoxicity, usual class: cytotoxic | actives 0.76% (n = 410,000)
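HepG2 CAGA-GFP cells (1000/well, DMEM with 1% FBS) received compound, then TGF-beta at 500 pg/mL final, and were incubated 18 hours at 37 degrees C. Viability was read by CellTiter-Glo luminescence. Media-only wells were set as complete cell-killing and DMSO as no toxicity.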
KB-V1 cytotox: kills drug-selected multidrug resistant KB-V1 cells; KB-V1 MDR cells viability, CellTiter-Glo, 72 h; actives 3.4% (n = 400,000); Potency, µM (highest dose often 46.1 µM), most hits filed as cytotoxic; AID 1347076; note: % is set by controls: 0 for no effect and ±100 for the full control effect; nearly all actives have a fitted effect of over 60% in size
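qHTS viability screen in drug-selected KB-V1 MDR cells: 72 h compound treatment at 37 degrees C, ATP luminescence end point.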
TGFb inhibitor: TGF-b pathway inhibition | Potency, µM (titrated, usually from 46.1 µM), for inactives: at the top dose activity, negative = inhibition, hits mostly inhibitors | actives 1.2% (n = 410,000) | AID 588855 | HepG2 CAGA-GFP TGF-b/SMAD3 reporter, GFP fluorescence, 18 h; TGF-beta stimulated, 500 pg/mL final; note: % is set by controls: 0 for no effect and ±100 for the full control effect; nearly all actives have a fitted effect of over 65% in size
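HEPG2 CAGA-GFP cells (1000/well, DMEM with 1% FBS) were pre-incubated 2 h at 37 degrees C, given compound by pin tool, then stimulated with TGF-beta at 500 pg/mL final for 18 h before per-cell GFP fluorescence imaging.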
KB-3-1 cytotox: kills parental KB-3-1 adenocarcinoma cells; KB-3-1 viability, CellTiter-Glo ATP luminescence, 72 h; Potency, µM (top dose mostly 46.1 µM), hits mostly cytotoxic; actives 1.4% (n = 400,000); note: % is set by controls: 0 for no effect and ±100 for the full control effect; nearly all actives have a fitted effect of over 60% in size
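Multi-concentration cytotoxicity screen in KB-3-1 cells grown in DMEM lacking phenol red with 10% FBS. After 72 h at 37 °C with compound, ATP-dependent luminescence was recorded.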
ATXN2 expr inh: inhibitors of ATXN2 expression; Potency, µM (series often up to 57 µM), inactives show top-dose activity change, negative = inhibition, most hits filed as inhibitors; HEK-293 ATXN2-luciferase reporter, luminescence, 24 h; actives 0.72% (n = 360,000); note: % is set by controls: 0 for no effect and ±100 for the full control effect; nearly all actives have a fitted effect of over 55% in size
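ATXN2-luciferase reporter cells (luciferase flanked by upstream and downstream ATXN2 gene portions) were treated 24 h at 37 °C with compounds at up to 57 uM. SteadyGlo luminescence gave expression; GF-AFC fluorescence gave viability.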
An asterisk follows results filed as active; i = inactive; ? = inconclusive; nt = no result given. Calls come from the whole dose curve; as a rule, active = well fitted curve in the direction sought with a large enough effect; inconclusive = small, poorly fitted or top-dose-only effect, or another doubt; inactive = no such curve, though single readings can be large; an effect the other way counts as inactive or inconclusive. Potency is the fitted concentration of half-maximal effect.

SMILES	ATXN viability	HepG2 viability	KB-V1 cytotox	TGFb inhibitor	KB-3-1 cytotox	ATXN2 expr inh
CCc1ccc2nc(N(CCCN(C)C)C(=O)c3ccc(C(=O)c4ccccc4)cc3)sc2c1	?	-92%	i	?	23µM*	?
O=C(Nc1ccc(-n2nncc2-c2ccccc2)cc1)c1ccccc1	nt	4%	i	32%	i	nt
O=C(NC(=S)Nc1ccc(S(=O)(=O)N2CCCC2)cc1)c1cccs1	i	-1%	10µM*	-1%	i	-9%
CCCCN(C)c1c(C)nc2ccc(C(=O)NCCOc3ccc(OC)cc3)cn12	?	-17%	i	-6%	i	-34%
COc1cccc(C2C(C(=O)Nc3ccc(C)cc3C)=C(C)Nc3c(C(=O)Nc4cccc(C)c4)cnn32)c1OC (stereo not drawn)	nt	1%	nt	-3%	nt	nt
CC1Cc2ccccc2N1C(=S)NC(=O)c1ccc(Cl)cc1Cl (stereo not drawn)	?	-6%	16µM*	?	i	?
CNC(=O)NC(=O)CSc1ccc(S(=O)(=O)N(C)C2CCCCC2)cn1	i	0%	?	12%	i	-14%
Cc1ccc(C)c(-c2ccc(=O)n(Cc3cccc(Br)c3)n2)c1	i	-47%	i	?	i	-28%
CCC1=C(c2ccc(C)cc2)S(=O)(=O)N=C1N1CCC(C(=O)NCCc2ccc(Cl)cc2)CC1	nt	-22%	i	13µM*	15µM*	nt
Cc1nc(SCC(=O)N2CCOCC2)c2c(C)c(C)sc2n1	i	-14%	i	-18%	i	-4%
CC(=O)N1CCc2c(sc(NC(=O)c3ccc(S(=O)(=O)N(C)CC4CCCO4)cc3)c2C(N)=O)C1 (stereo not drawn)	i	-2%	i	-5%	i	nt
CCC(CC)c1nnc(NC(=O)C2CC(=O)N(c3ccc4c(c3)OCCO4)C2)s1 (stereo not drawn)	i	-1%	21µM*	-6%	i	3%
Nc1cc(Cc2ccccc2)ccc1O	i	-3%	18µM*	-16%	i	1%
Cc1nn2c(C)c(C(=O)NC(C)c3ccccc3)cnc2c1-c1ccc(F)cc1 (stereo not drawn)	nt	-20%	i	3%	?	nt
NC(c1csc(Nc2cc(NCc3ccco3)ncn2)n1)c1ccccc1Cl (stereo not drawn)	?	-45%	i	?	i	-32%
CCc1ccccc1NC(=O)Cn1nnc(C(=O)NCc2cccc(OC)c2)c1N	i	9%	?	11%	7.3µM*	nt
COc1ccc(-c2c(C)nn3c(N4CCOCC4)cc(C)nc23)cc1OC	nt	-1%	i	0%	i	16%
Cc1ccccc1Oc1nc2c(C)cccn2c(=O)c1/C=C(\C#N)C(=O)NC1CCS(=O)(=O)C1 (stereo not drawn)	?	6.3µM*	i	?	i	-31%
O=C(Nc1ccc(OCC(F)(F)C(F)F)c(C(F)(F)F)c1)c1ccc(Cl)cc1	i	18µM*	?	?	?	?
COc1ccc(C(=O)C2CCCN(Cc3cnc(N4CCCC4)s3)C2)cc1OC (stereo not drawn)	i	-24%	i	4%	i	nt
CCOC(=O)c1ccccc1NC(=O)COC(=O)c1ccc(C)c(S(=O)(=O)N2CCOCC2)c1	i	13%	i	-3%	i	-16%
O=C1C=CC(=O)N1c1ccc(O)cc1	i	7.9µM*	?	?	i	nt
CCN(CC)c1nc(N)c2c(N)nc3c(c2c1C#N)CC(c1ccccc1)O3 (stereo not drawn)	i	1%	21µM*	?	i	7%
CN(C)CCCN=c1c2ccccc2n(C)c2[nH]c(=O)n(C)c(=O)c12	nt	nt	nt	nt	nt	17µM*
